Assay in all cases: NCI-60 one-dose screen, 48 h (100 = growth as untreated, 0 = no growth, -100 = all killed)
One experiment concerns NCI-H23 lung. The settings on record: 10 µM unless noted.
For the next experiment, the system named is NCI-H226 lung. Conditions: 10 µM unless noted.
For another experiment, the system named is NCI-H322M lung. Conditions: 10 µM unless noted.
The subject of the next experiment is HOP-62 NSCLC. Conditions: 10 µM unless noted.
A further experiment concerns NCI-H460 lung. Conditions: 10 µM unless noted.
The next experiment deals with HOP-92 NSCLC. The settings on record: 10 µM unless noted.
The test system of a further experiment is NCI-H522 lung. Conditions: 10 µM.
In another experiment the test system is 786-0 renal. Conditions: 10 µM unless noted.
The subject of the next experiment is COLO 205 colon. The settings on record: 10 µM unless noted.
Another experiment concerns DU-145 prostate. Conditions: 10 µM unless noted.
Another experiment has as its system K-562 leukemia. Conditions: 10 µM unless noted.
A further experiment has as its system MALME-3M melanoma. The settings on record: 10 µM unless noted.
The next experiment deals with MDA-MB-231 breast. Conditions: 10 µM unless noted.
The next experiment has as its system RXF 393 renal. Conditions: 10 µM unless noted.
Another experiment concerns SF-268 CNS. The settings on record: 10 µM unless noted.
A further experiment concerns SF-295 CNS. The settings on record: 10 µM unless noted.
A further experiment concerns SF-539 CNS. Conditions: 10 µM unless noted.
A further experiment deals with UACC-257 melanoma. The settings on record: 10 µM unless noted.
For a further experiment, the system named is M14 melanoma. Conditions: 10 µM unless noted.

About 83,000 compounds went through this panel and 20% of them were active in at least one assay; those are over-represented in the sample as a whole.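 Interpretation: 100, growth as untreated; towards 0, rising growth inhibition; 0, no net growth; 0 to -100, cell death. Compounds scoring below 10 were considered active.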 Values without a mark were called inactive. Activity calls are given as the source filed them.

This is an account of results in PubChem BioAssay (NCI).

Regarding `O=C(c1ccccc1)c1ccc(Oc2ccc([N+](=O)[O-])cc2[N+](=O)[O-])cc1`, the growth in the experiment with NCI-H23 lung was 86.2%; in the experiment on NCI-H226 lung, 48.4%; in the experiment on NCI-H322M lung it was 109%; in the experiment on HOP-62 NSCLC it was 99.1%; with NCI-H460 lung, 103%; in the experiment with HOP-92 NSCLC it was 52.9%. The growth with NCI-H522 lung was -26.6% (active); in the experiment with 786-0 renal it was 71.9%; with COLO 205 colon, 84%; in the experiment on DU-145 prostate, 95.9%; in the experiment with K-562 leukemia, 11.9%; in the experiment with MALME-3M melanoma, 70.2%. For the same compound, the growth in the experiment on MDA-MB-231 breast was 89.5%; in the experiment with RXF 393 renal, 81.1%; with SF-268 CNS, 87.8%; with SF-295 CNS, 91.2%; with SF-539 CNS, 55.3%; with UACC-257 melanoma, 71%. In the experiment with M14 melanoma, the growth was 53.8%.

For the compound `NC(=O)c1cc(Br)cc(Br)c1NS(=O)(=O)c1ccccc1`, the growth in the experiment with NCI-H23 lung is 100%; in the experiment on NCI-H226 lung, 95.3%; in the experiment on NCI-H322M lung it was 94.5%; in the experiment with HOP-62 NSCLC it was 98%; in the experiment on NCI-H460 lung, 102%; with HOP-92 NSCLC, 93.6%. Besides, the growth with NCI-H522 lung is 100%; in the experiment with 786-0 renal, 108%; with COLO 205 colon it was 101%; in the experiment with DU-145 prostate, 110%; with K-562 leukemia, 122%; in the experiment on MALME-3M melanoma, 94.1%. For the same compound, the growth in the experiment with MDA-MB-231 breast was 88.1%; in the experiment with RXF 393 renal it was 104%; in the experiment on SF-268 CNS it was 108%; in the experiment with SF-295 CNS, 98.2%; in the experiment on SF-539 CNS it was 98.6%; in the experiment on UACC-257 melanoma, 131%. Besides, in the experiment with M14 melanoma, the growth was 101%.

For the compound `C[C@H]1c2cccc(O)c2C(O)=C2C(=O)[C@]3(O)C(O)=C(C(N)=O)C(=O)[C@@H](N(C)C)[C@@H]3[C@@H](O)[C@@H]21`, the growth was 41.5% in the experiment with NCI-H23 lung; 69.2% in the experiment with NCI-H226 lung; 44.2% in the experiment on NCI-H322M lung; 51.8% in the experiment with HOP-62 NSCLC; 35.9% with NCI-H460 lung; 24.3% in the experiment on HOP-92 NSCLC. Also, the growth in the experiment on NCI-H522 lung is 45.4%; with 786-0 renal, 50.7%; in the experiment with COLO 205 colon it was 67.8%; with DU-145 prostate it was 47.7%; with K-562 leukemia, 37.9%; in the experiment with MALME-3M melanoma, 27.8%. Also, the growth is 74.6% in the experiment with MDA-MB-231 breast; 58.3% with RXF 393 renal; 28.2% in the experiment with SF-268 CNS; 19.2% with SF-295 CNS; 25.6% with SF-539 CNS; 57.7% with UACC-257 melanoma. The growth in the experiment on M14 melanoma was 32.1%.

On to `NS(=O)(=O)c1cc(C2(O)NC(=O)c3ccccc32)ccc1Cl` (configuration not stated), for which the growth in the experiment with NCI-H23 lung is 106%; in the experiment with NCI-H226 lung, 97.9%; with NCI-H322M lung, 89.6%; with HOP-62 NSCLC it was 109%; in the experiment on NCI-H460 lung it was 111%; with HOP-92 NSCLC, 104%. In addition, the growth in the experiment with NCI-H522 lung is 99.5%; in the experiment with 786-0 renal, 102%; with COLO 205 colon, 103%; in the experiment with DU-145 prostate, 116%; in the experiment with K-562 leukemia, 111%; in the experiment on MALME-3M melanoma, 95.4%. The growth was 112% in the experiment with MDA-MB-231 breast; 109% with RXF 393 renal; 109% with SF-268 CNS; 103% with SF-295 CNS; 97.7% in the experiment on SF-539 CNS; 112% in the experiment with UACC-257 melanoma. Besides, in the experiment on M14 melanoma, the growth is 104%.

Turning to `CCN1CC2=C(Nc3nc(SC)[nH]c(=O)c3C2c2cc(OC)c(OC)c(OC)c2)/C(=C/c2cc(OC)c(OC)c(OC)c2)C1` (configuration not stated), the growth in the experiment with NCI-H23 lung was 99.2%; in the experiment on NCI-H226 lung it was 98.5%; in the experiment on NCI-H322M lung it was 95.2%; in the experiment with HOP-62 NSCLC, 104%; in the experiment on NCI-H460 lung, 106%; in the experiment on HOP-92 NSCLC, 81.6%. For the same compound, the growth with NCI-H522 lung was 81.2%; in the experiment with 786-0 renal, 96.9%; in the experiment with COLO 205 colon, 113%; in the experiment on DU-145 prostate, 112%; in the experiment on K-562 leukemia it was 90.9%; in the experiment with MALME-3M melanoma, 112%. Also, the growth in the experiment with MDA-MB-231 breast was 104%; with RXF 393 renal it was 106%; in the experiment on SF-268 CNS, 110%; with SF-295 CNS, 100%; in the experiment with SF-539 CNS it was 104%; with UACC-257 melanoma, 97%. For the same compound, in the experiment on M14 melanoma, the growth was 114%.

Take `CCSc1nc(Nc2ccc(S(=O)(=O)Nc3ccon3)cc2)c(C#N)c(-c2cccc(Br)c2)n1`: the growth is 101% in the experiment with NCI-H23 lung; 77.2% in the experiment with NCI-H226 lung; 74.3% in the experiment with NCI-H322M lung; 93.9% with HOP-62 NSCLC; 106% in the experiment with NCI-H460 lung; 90.2% in the experiment with HOP-92 NSCLC. Also, the growth was 87.3% in the experiment with NCI-H522 lung; 94.8% with 786-0 renal; 117% in the experiment with COLO 205 colon; 112% with DU-145 prostate; 77.9% in the experiment on K-562 leukemia; 105% in the experiment with MALME-3M melanoma. For the same compound, the growth in the experiment on MDA-MB-231 breast is 97%; in the experiment on RXF 393 renal it was 94.7%; in the experiment with SF-268 CNS, 99.3%; in the experiment on SF-295 CNS, 82%; in the experiment with SF-539 CNS, 82.2%; in the experiment on UACC-257 melanoma, 115%. Besides, in the experiment with M14 melanoma, the growth was 104%.

In the case of `COc1cc(/C=C2\CN(C)CC3=C2Nc2nc(SC)[nH]c(=O)c2C3c2cc(OC)c(OC)c(OC)c2)cc(OC)c1OC` (configuration not stated), the growth with NCI-H23 lung is 49.4%; with NCI-H226 lung it was 72.1%; with NCI-H322M lung, 86.7%; in the experiment on HOP-62 NSCLC, 69.8%; in the experiment with NCI-H460 lung it was 10.1%; with HOP-92 NSCLC it was 82.7%. Further, the growth with NCI-H522 lung was 37.8%; with 786-0 renal, 67.4%; in the experiment with COLO 205 colon, 31.2%; with DU-145 prostate, 7.76% (active); in the experiment on K-562 leukemia, 8.74% (active); with MALME-3M melanoma, 81.2%. Besides, the growth in the experiment with MDA-MB-231 breast is 37.6%; with RXF 393 renal, 69.7%; with SF-268 CNS, 37.4%; in the experiment with SF-295 CNS, 63.8%; in the experiment on SF-539 CNS it was 34.8%; in the experiment with UACC-257 melanoma, 53.9%. Also, the growth in the experiment with M14 melanoma is 24.3%.

For the compound `COc1cccc2c1C(=O)c1c(O)c3c(c(O)c1C2=O)C[C@@](O)(C(C)=O)C[C@@H]3O[C@H]1C[C@H](N)[C@H](O)[C@H](C)O1`, the growth with NCI-H23 lung is -67.3% (active); in the experiment with NCI-H226 lung it was -33.1% (active); in the experiment with NCI-H322M lung it was -19.9% (active); in the experiment with HOP-62 NSCLC it was -50.2% (active); with NCI-H460 lung, -3.01% (active); in the experiment with HOP-92 NSCLC it was -28% (active). Also, the growth was -89.3% (active) in the experiment with NCI-H522 lung; -9.97% (active) in the experiment with 786-0 renal; -85.8% (active) in the experiment on COLO 205 colon; 1.62% (active) in the experiment on DU-145 prostate; -4.44% (active) in the experiment on K-562 leukemia; -70.7% (active) with MALME-3M melanoma. Also, the growth with MDA-MB-231 breast was -14.6% (active); with RXF 393 renal it was -65.1% (active); with SF-268 CNS, -43.8% (active); in the experiment with SF-295 CNS it was -30.8% (active); in the experiment with SF-539 CNS, -43.1% (active); with UACC-257 melanoma, -47.3% (active). In addition, in the experiment with M14 melanoma, the growth was -86.5% (active).
